Assay results as given in PubChem BioAssay AID1259376 (The Scripps Research Institute Molecular Screening Center, 2018).
Hit rate of the full screen: of about 4,700 compounds, about 360 (7.7%) were called active. A selection follows. A number with no mark means an inactive call.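 Rule for the calls: active = inhibition above a cutoff derived from the DMSO control wells (cut at about 30% in these data); inactive = the rest.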

Assay: bead signal artefacts at single dose – biochemical, AlphaScreen, triplicate, counter-screen for MITF inhibitor project (AID 1259376)
Conditions: LysRS AlphaScreen counterscreen, signal interference, at 2.6 µM, stronger effect = higher value

**Q.** Which inhibition does the source give for `COc1ccc(Br)cc1CN1CCN(CCOCCO)CC1` here?
**A.** -5.73%

**Q.** With `CC[C@@H]1NC(=O)[C@H]2CN(C(=O)NCc3ccccc3)CCN2C1=O` as the compound, how does the inhibition read?
**A.** 2.23%

**Q.** For `COc1cc(CN(CCN(C)C)Cc2ccccc2)cc(OC)c1`, which inhibition is on record?
**A.** 2.44%

**Q.** For `COc1cccc(/C=C(\C#N)c2nc3ccccc3[nH]2)c1OCc1ccc(Cl)cc1Cl`, which inhibition is on record?
**A.** 0.18%

**Q.** Which inhibition does the source give for `CC(=O)c1ccc(NC(=O)C(C)NCc2ccc(C)cc2)cc1` (centres undefined) here?
**A.** 15.9%

**Q.** With `COc1ccc(OC)c(CN2CCN(Cc3ccccc3OC)CC2)c1` as the compound, how does the inhibition read?
**A.** 18.2%

**Q.** With `COc1cc(CN2CCN(Cc3ccco3)CC2)c([N+](=O)[O-])cc1OC` as the compound, how does the inhibition read?
**A.** 13%

**Q.** For `COC(=O)C1(C)NC(c2ccc(C)cc2)C2C(=O)N(c3ccc(F)cc3)C(=O)C21` (centres undefined), which inhibition is on record?
**A.** 11.6%

**Q.** Which inhibition does the source give for `CC(NCCCN1CCOCC1)C(=O)Nc1ccccc1` (centres undefined) here?
**A.** 12.1%

**Q.** With `c1ccc(CCCCNc2nccc(Nc3ccncn3)n2)cc1` as the compound, how does the inhibition read?
**A.** 9.16%

**Q.** For `CN1CCN(CCOCCOc2ccccc2Cl)CC1`, which inhibition is on record?
**A.** 11.5%

**Q.** For `c1ccc(-c2ccccc2OCCNCCN2CCOCC2)cc1`, which inhibition is on record?
**A.** 24.1%

**Q.** With `C=CCc1cc(C)ccc1OCCCn1ccnc1` as the compound, how does the inhibition read?
**A.** 7.18%

**Q.** With `Fc1cccc(CN2CCN(C3CCC(c4ccccc4)CC3)CC2)c1` (centres undefined) as the compound, how does the inhibition read?
**A.** 21.8%

**Q.** Which inhibition does the source give for `Cc1ccccc1NC(=O)NCCOc1cc(N2CCCC2)ncn1` here?
**A.** 13.1%

**Q.** For `c1ccc(Oc2cccc(OCCCCn3cncn3)c2)cc1`, which inhibition is on record?
**A.** 0.8%

**Q.** Which inhibition does the source give for `CCCS(=O)(=O)N1CCN(Cc2ccccc2Br)CC1` here?
**A.** 13.6%

**Q.** Which inhibition does the source give for `COCCCN1C(=O)c2cccc3c(C(=O)c4ccccc4)ccc(c23)C1=O` here?
**A.** 12.9%

**Q.** For `COc1ccc(CN2CCN(C3CCC(C)CC3)CC2)c(OC)c1OC` (centres undefined), which inhibition is on record?
**A.** -12.1%

**Q.** For `Cc1n[nH]c(=O)nc1N/N=C/c1cccs1`, which inhibition is on record?
**A.** 100% (active)

**Q.** With `COc1ccc(CNCC2CN(CC(C)C)CCO2)cc1` (centres undefined) as the compound, how does the inhibition read?
**A.** 10.1%

**Q.** For `O=C(O)CCCCCNC(=O)/C(=C\c1ccco1)NC(=O)c1ccccc1`, which inhibition is on record?
**A.** -2.96%

**Q.** For `CCCS(=O)(=O)N1CCN(C(C)C)CC1`, which inhibition is on record?
**A.** 9.53%

**Q.** With `COc1ccc(C(=O)COC(=O)CNS(=O)(=O)/C=C/c2ccc(C)cc2)cc1OC` as the compound, how does the inhibition read?
**A.** 5.32%

**Q.** With `Cn1c(=NC(=O)COc2ccccc2)sc2cc(S(C)(=O)=O)ccc21` as the compound, how does the inhibition read?
**A.** 12.4%

**Q.** For `CC(C)(C)NCCOCCOc1ccc(Cl)c(Cl)c1`, which inhibition is on record?
**A.** 9.65%

**Q.** With `COc1cc(CN2CCN(Cc3ccc(OC)c(OC)c3)CC2)cc(OC)c1` as the compound, how does the inhibition read?
**A.** 1.7%

**Q.** Which inhibition does the source give for `O=C(Nc1ccc2c(c1)OCO2)C(c1ccccc1)N(Cc1ccccc1)Cc1ccccc1` (centres undefined) here?
**A.** -2.62%

**Q.** Which inhibition does the source give for `C=CCNC(=O)c1sc(=S)n(CC)c1N` here?
**A.** -4.06%

**Q.** With `O=C(O)C1C2C=CC(O2)C1C(=O)Nc1nccs1` (centres undefined) as the compound, how does the inhibition read?
**A.** 13.2%

**Q.** For `O=C(CNCc1cccnc1)Nc1ccc(C(=O)N2CCCCC2)cc1`, which inhibition is on record?
**A.** 8.3%

**Q.** With `CC(c1ccccn1)N(CCN(C)C)C(=S)Nc1ccccc1F` (centres undefined) as the compound, how does the inhibition read?
**A.** 100% (active)

**Q.** Which inhibition does the source give for `Cc1ccc(C)c(OCCN2CCOCC2)c1C` here?
**A.** 17.5%

**Q.** Which inhibition does the source give for `COc1ccc(OC)c(CN2CCN(Cc3ccc(Cl)cc3)CC2)c1` here?
**A.** 15.1%

**Q.** With `O=[N+]([O-])c1ccccc1CN1CCN(Cc2ccccc2C(F)(F)F)CC1` as the compound, how does the inhibition read?
**A.** 9.98%

**Q.** For `Brc1cccc(CN2CCN(Cc3cccnc3)CC2)c1`, which inhibition is on record?
**A.** -5.02%

**Q.** With `Cc1ccc(CN2CCN(Cc3ccncc3)CC2)cc1` as the compound, how does the inhibition read?
**A.** 16.6%

**Q.** For `COc1ccc(CN2CCN(Cc3ccccc3OC)CC2)cc1Br`, which inhibition is on record?
**A.** 7.62%

**Q.** Which inhibition does the source give for `COc1ccccc1CN1CC(C)OC(C)C1` (centres undefined) here?
**A.** 3.15%

**Q.** Which inhibition does the source give for `Cc1cc(OCCN2CCN(C)CC2)ccc1C(C)C` here?
**A.** 4.96%

**Q.** With `COc1cccc(C(=O)N2CCN(Cc3cc(OC)c(OC)cc3OC)CC2)c1` as the compound, how does the inhibition read?
**A.** 7.33%

**Q.** For `COc1cc(CN2CCN(Cc3ccc(C)cc3)CC2)c([N+](=O)[O-])cc1OC`, which inhibition is on record?
**A.** 13.5%

**Q.** For `CC1CCCCC1NC(=O)CSc1nnc(-c2ccncc2)n1CCCN(C)C` (centres undefined), which inhibition is on record?
**A.** 14.7%

**Q.** Which inhibition does the source give for `CCOc1cc(CN2CCN(Cc3ccccn3)CC2)ccc1OC` here?
**A.** 17.5%

**Q.** With `COc1ccc(C2C(C(C)=O)=C(C)N=C3SCC(=O)N32)c(OC)c1` (centres undefined) as the compound, how does the inhibition read?
**A.** -6.53%

**Q.** For `CCN1CCN(CCOCCOc2ccc([N+](=O)[O-])cc2)CC1`, which inhibition is on record?
**A.** 9.29%

**Q.** Which inhibition does the source give for `CCN1CCN(CC(=O)N/N=C/c2cccc(Cl)c2)CC1` here?
**A.** 3.65%

**Q.** With `COc1ccc(CN2CCC(C(=O)N3CCN(Cc4ccccc4)CC3)CC2)cc1` as the compound, how does the inhibition read?
**A.** 8.38%

**Q.** Which inhibition does the source give for `CC(C)(C)n1nnnc1C(c1ccc2ncccc2c1)N1CCSCC1` (centres undefined) here?
**A.** 30.7% (active)

**Q.** For `Fc1ccc(CN2CCN(C3CCCC3)CC2)cc1`, which inhibition is on record?
**A.** 5.37%

**Q.** Which inhibition does the source give for `O=C1NC(c2ccccc2[N+](=O)[O-])C(C(=O)c2cccs2)C(O)(C(F)(F)F)N1` (centres undefined) here?
**A.** 12.5%

**Q.** For `C=CCNCCOCCOc1cc(C)ccc1C(C)(C)C`, which inhibition is on record?
**A.** 15.9%

**Q.** With `COc1cccc(CN2CCN(C/C=C/c3ccccc3)CC2)c1OC` as the compound, how does the inhibition read?
**A.** 5.04%

**Q.** Which inhibition does the source give for `COc1cc(N2CCOCC2)ccc1Nc1cc(Nc2ccccc2-n2cccn2)c(C(F)(F)F)cn1` here?
**A.** 8.51%

**Q.** With `COc1cccc(CN2CCC(C(=O)NCCc3ccccc3)CC2)c1` as the compound, how does the inhibition read?
**A.** 13.6%

**Q.** With `O=[N+]([O-])c1ccccc1CN1CCN(Cc2cccnc2)CC1` as the compound, how does the inhibition read?
**A.** 12.2%

**Q.** Which inhibition does the source give for `COc1cc(CN2CCN(Cc3cccnc3)CC2)cc(OC)c1OC` here?
**A.** 18.8%

**Q.** Which inhibition does the source give for `CCN(Cc1ccccc1)Cc1ccc([N+](=O)[O-])cc1` here?
**A.** -3.54%

**Q.** Which inhibition does the source give for `CN(CCC(=O)O)Cc1cccc(Cl)c1` here?
**A.** -6.2%

**Q.** For `COc1cccc(CN2CCN(CCCc3ccccc3)CC2CCO)c1` (centres undefined), which inhibition is on record?
**A.** -5.46%

**Q.** With `N#Cc1ccc(/C=N/NC(=O)c2cc([N+](=O)[O-])cc([N+](=O)[O-])c2)cc1` as the compound, how does the inhibition read?
**A.** -2.55%

**Q.** For `COc1cc(CN2CCN(Cc3ccccc3Br)CC2)cc(OC)c1`, which inhibition is on record?
**A.** 9.78%

**Q.** For `COc1cccc(OC)c1C(=O)N1CCN(Cc2ccccc2F)CC1`, which inhibition is on record?
**A.** 20.4%

**Q.** With `COc1ccc(CN2CCN(Cc3ccccc3C)CC2)c(OC)c1OC` as the compound, how does the inhibition read?
**A.** -1.44%
